The results in this text go back to PubChem BioAssay (NCI).

About 83,000 compounds went through this panel and 20% of them were active in at least one assay; those are over-represented in the sample as a whole.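 Interpretation: 100, growth as untreated; towards 0, rising growth inhibition; 0, no net growth; 0 to -100, cell death. Compounds scoring below 10 were considered active.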 Unmarked numbers belong to inactive results. The source made the active and inactive calls.

Among the test systems are DU-145 prostate; K-562 leukemia; MALME-3M melanoma; MDA-MB-231 breast; RXF 393 renal; SF-268 CNS; SF-295 CNS; SF-539 CNS; UACC-257 melanoma; M14 melanoma.
Common to all, as to experiment: NCI-60 one-dose screen, 48 h (100 = growth as untreated, 0 = no growth, -100 = all killed)
What all share (conditions): 10 µM unless noted

`COc1ccc2c(c1)C(Sc1ccc(F)cc1)c1c(nc(N)c(C#N)c1N)O2` (stereo not given): the growth is 99.5% in the experiment with DU-145 prostate; 63.5% in the experiment with K-562 leukemia; 88.3% with MALME-3M melanoma; 80.1% in the experiment on MDA-MB-231 breast; 69.2% in the experiment with RXF 393 renal; 85% in the experiment on SF-268 CNS. Besides, the growth with SF-295 CNS was 92.8%; with SF-539 CNS, 90.5%; in the experiment with UACC-257 melanoma it was 104%; in the experiment with M14 melanoma it was 84.9%.

As for `COc1ccc(-c2cc(-c3ccccc3)c(C#N)c(=O)[nH]2)cc1S(N)(=O)=O`, the growth in the experiment with DU-145 prostate was 103%; in the experiment with K-562 leukemia it was 109%; with MALME-3M melanoma, 97.9%; with MDA-MB-231 breast, -18.1% (active); with RXF 393 renal it was 100%; in the experiment on SF-268 CNS, 101%. Besides, the growth in the experiment with SF-295 CNS was 108%; in the experiment on SF-539 CNS it was 96.3%; with UACC-257 melanoma it was 98.9%; with M14 melanoma, 99.7%.

Take `COc1cc(NC(=O)C(C)C)ccc1C(=O)NC(=S)Nc1ccc(S(N)(=O)=O)cc1`: the growth is 106% in the experiment with DU-145 prostate; 108% with K-562 leukemia; 94.4% in the experiment with MALME-3M melanoma; 93.1% in the experiment on MDA-MB-231 breast; 88.7% in the experiment with RXF 393 renal; 80.8% in the experiment with SF-268 CNS. The growth in the experiment on SF-295 CNS was 84.2%; with SF-539 CNS, 88.9%; with UACC-257 melanoma, 101%; in the experiment on M14 melanoma, 106%.

Turning to `Cc1ccc2c(c1)/C(=C/C(=O)c1cc3ccccc3oc1=O)C(=O)N2`, the growth with DU-145 prostate was 83.9%; with K-562 leukemia, 6.62% (active); in the experiment with MALME-3M melanoma, -27.8% (active); in the experiment on MDA-MB-231 breast, 65.1%; in the experiment with RXF 393 renal it was -41.2% (active); with SF-268 CNS it was 84.4%. The growth with SF-295 CNS is 104%; in the experiment on SF-539 CNS, 61.1%; in the experiment with UACC-257 melanoma it was 73.3%; in the experiment on M14 melanoma, 37%.

For the compound `Cc1ccccc1NC(=O)c1cccc(NC(=O)CCl)c1`, the growth with DU-145 prostate was 69.4%; in the experiment on K-562 leukemia, 28.1%; with MALME-3M melanoma it was 79.6%; with MDA-MB-231 breast it was 49.7%; in the experiment with RXF 393 renal, 49.7%; with SF-268 CNS, 60.1%. In addition, the growth in the experiment on SF-295 CNS is 38.4%; in the experiment with SF-539 CNS it was 51.3%; in the experiment on UACC-257 melanoma it was 47.5%; in the experiment with M14 melanoma it was 50.5%.

As for `CN1CCN(C(=O)Oc2cc3c(c4ccccc24)[C@H](CCl)CN3C(=O)c2cc3cc(OCCCN4CCC4)ccc3[nH]2)[C@@H]2CSSC[C@H]21`, the growth is -31.6% (active) in the experiment on DU-145 prostate; -4.46% (active) with K-562 leukemia; -55.1% (active) in the experiment with MALME-3M melanoma; -9.52% (active) in the experiment on MDA-MB-231 breast; -71.1% (active) in the experiment with RXF 393 renal; -10.3% (active) in the experiment with SF-268 CNS. Moreover, the growth is -7.45% (active) in the experiment on SF-295 CNS, -58.8% (active) with SF-539 CNS, -21% (active) with UACC-257 melanoma and -74.7% (active) in the experiment with M14 melanoma.

`COc1ccccc1NC(=O)c1ccc(NC(=O)CCl)s1`: the growth in the experiment with DU-145 prostate was 41.1%; in the experiment with K-562 leukemia, -8.7% (active); in the experiment on MALME-3M melanoma, -4.74% (active); in the experiment on MDA-MB-231 breast, -58% (active); in the experiment with RXF 393 renal, -56.5% (active); in the experiment with SF-268 CNS, 22.3%. Besides, the growth in the experiment on SF-295 CNS was 31.9%; in the experiment with SF-539 CNS, -14.1% (active); in the experiment on UACC-257 melanoma it was 10.6%; with M14 melanoma it was -74.7% (active).

For the compound `N#C/C(=C1/C(=O)Nc2ccccc21)c1nnc(NC(=O)c2ccc(-n3c(=O)[nH]c4ccccc4c3=O)cc2)s1`, the growth with DU-145 prostate is 37.4%; in the experiment on K-562 leukemia, 15.9%; with MALME-3M melanoma it was 26.9%; with MDA-MB-231 breast it was 4.04% (active); in the experiment on RXF 393 renal, 53.4%; with SF-268 CNS, 65.4%. Besides, the growth was 74.5% with SF-295 CNS, 36.4% in the experiment on SF-539 CNS, 47.9% in the experiment on UACC-257 melanoma and 58.2% with M14 melanoma.

Turning to `Clc1ccc(-c2nc3c4c(-c5ccccc5)c(-c5ccccc5)n(Cc5ccccc5)c4ncn3n2)cc1`, the growth is 22.7% with DU-145 prostate; 4.9% (active) with K-562 leukemia; 4.59% (active) in the experiment on MALME-3M melanoma; 0.484% (active) in the experiment on MDA-MB-231 breast; -11.3% (active) in the experiment on RXF 393 renal; 20.4% in the experiment on SF-268 CNS. Also, the growth is -14.1% (active) in the experiment on SF-295 CNS, 7.91% (active) in the experiment with SF-539 CNS, 3.18% (active) in the experiment on UACC-257 melanoma and 15.4% with M14 melanoma.

Regarding `COc1ccc(C(=O)/C=C/c2ccc3c(c2)OCCO3)cc1S(N)(=O)=O`, the growth in the experiment with DU-145 prostate was 44.7%; with K-562 leukemia, 16.7%; with MALME-3M melanoma it was 88.3%; in the experiment with MDA-MB-231 breast, 86.5%; in the experiment on RXF 393 renal, 88.5%; in the experiment on SF-268 CNS it was 111%. Further, the growth in the experiment with SF-295 CNS was 79.5%; with SF-539 CNS it was 44.9%; with UACC-257 melanoma it was 77.9%; with M14 melanoma, 89.7%.

With `O=C(Nc1nc2ccc([N+](=O)[O-])cc2s1)Nc1ccccc1F`, the growth in the experiment on DU-145 prostate was 25.8%; with K-562 leukemia it was 7.7% (active); with MALME-3M melanoma it was -2.16% (active); in the experiment on MDA-MB-231 breast, 4.62% (active); in the experiment on RXF 393 renal it was 5.7% (active); in the experiment with SF-268 CNS, 29.5%. For the same compound, the growth with SF-295 CNS was 3% (active); in the experiment on SF-539 CNS, -8.34% (active); in the experiment with UACC-257 melanoma, -4.98% (active); in the experiment with M14 melanoma, 16.5%.

As for `COc1ccc2[nH]c(=O)c(CSc3ccccc3Nc3nccc(-c4ccc(Cl)cc4)n3)cc2c1`, the growth in the experiment on DU-145 prostate is 48.7%; in the experiment with K-562 leukemia, 39.7%; with MALME-3M melanoma it was 32.1%; in the experiment on MDA-MB-231 breast it was 60.9%; with RXF 393 renal it was -4.36% (active); in the experiment with SF-268 CNS it was 55.1%. The growth is 32.8% in the experiment with SF-295 CNS, 21.7% in the experiment on SF-539 CNS, 73.4% in the experiment with UACC-257 melanoma and 68.5% in the experiment with M14 melanoma.

Take `COc1ccc(N=Nc2c(N)nn3c(N)c(C#N)c(-c4ccc(F)cc4)nc23)cc1`: the growth in the experiment on DU-145 prostate is 58.8%; with K-562 leukemia, 68.6%; in the experiment with MALME-3M melanoma it was 48.7%; with MDA-MB-231 breast it was -9.82% (active); in the experiment with RXF 393 renal it was 35.1%; in the experiment with SF-268 CNS, 61.2%. The growth with SF-295 CNS was 63%; in the experiment on SF-539 CNS it was -5.21% (active); in the experiment with UACC-257 melanoma, 105%; with M14 melanoma, 80.2%.

As to `O=C1Nc2cc(-c3ccc(NS(=O)(=O)c4ccc(-c5ccccc5)cc4)cc3)ccc2/C1=C/c1ccc[nH]1`, the growth was -11.5% (active) in the experiment on DU-145 prostate; 18.8% in the experiment on K-562 leukemia; 50% in the experiment on MALME-3M melanoma; 63.9% in the experiment with MDA-MB-231 breast; -37.3% (active) in the experiment with RXF 393 renal; 75.8% in the experiment with SF-268 CNS. Further, the growth is 30.9% in the experiment on SF-295 CNS, 37.4% in the experiment on SF-539 CNS, 58.9% in the experiment on UACC-257 melanoma and 38% in the experiment on M14 melanoma.
